# Sampled rows, rich in hits. Any-hit rate of the full collection: about 19%.
# KB-V1 MDR tox: qHTS assay for MDR1-selective chemotherapeutics: Primary screen using the drug-selected MDR subline cells KB-V1; KB-V1 MDR cells viability, CellTiter-Glo, 72 h; Potency, µM (titrated, usually from 46.1 µM), usual class: cytotoxic; 400,000 tested, 3.4% active; AID 1347076, 2019; further: nearly all actives have a fitted effect of over 60% in size
#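 Luminescent ATP read-out (CellTiter-Glo, 10 min) measures survival of drug-selected KB-V1 MDR cells after 72 h, 37 degrees C compound exposure. Medium: phenol-red-free DMEM, 10% FBS. Values from fitted concentration-response curves.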
# TDP1 cell CPT: qHTS for Inhibitors of human tyrosyl-DNA phosphodiesterase 1 (TDP1): qHTS in cells in presence of CPT; chicken DT40 Tdp1-/-;hTDP1 cells + 20 nM CPT, ATP luminescence, 48 h; Potency, µM (top dose mostly 46.2 µM), usual class: inhibitors; 420,000 tested, 12% active; further: nearly all actives have a fitted effect of over 55% in size
#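 Cell growth measured by CellTiter-Glo luminescence after a minimum 48 h, 37 C compound exposure with 20 nM CPT in Tdp1-knockout DT40 cells stably expressing hTDP1, seeded 400/well; qHTS titration format.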
# HT1080NT lethal: qHTS for induction of synthetic lethality in tumor cells producing 2HG: qHTS for the HT-1080-NT fibrosarcoma cell line; Potency, µM (series often up to 46.1 µM), hits mostly cytotoxic; 360,000 tested, 1.6% active; HT-1080-NT fibrosarcoma viability, CellTiter-Glo ATP luminescence, 48 h; AID 686970, 2013;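 further: NT is the 2HG producing partner of a matched IDH1 knockdown line; nearly all actives have a fitted effect of over 55% in size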
#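 Viability of the 2HG-overproducing fibrosarcoma line after 48 hours of compound exposure at 37 degrees C was determined by luminescence with CellTiter-Glo, and concentration-effect curves were then fitted and categorized.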
# TDP1 cell noCPT: qHTS for Inhibitors of human tyrosyl-DNA phosphodiesterase 1 (TDP1): qHTS in cells in absence of CPT. DT40 Tdp1-/- hTDP1 cells, no CPT, ATP luminescence, 48 h. Potency, µM (highest dose often 46.2 µM), most hits filed as inhibitors. 420,000 tested, 15% active; further: nearly all actives have a fitted effect of over 55% in size
#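 Compound effects on proliferation are scored in DT40 Tdp1-/-;hTDP1 cells in the absence of CPT. ATP levels (CellTiter-Glo luminescence) are recorded after a ≥48 hr, 37 °C incubation.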
# HT1080 IDH1KD tx: qHTS for induction of synthetic lethality in tumor cells producing 2HG: qHTS for the HT-1080-IDH1KD cell line. HT-1080 IDH1 knockdown viability, ATP luminescence, 48 h. Potency, µM (doses to about 46.1 µM), usual class: cytotoxic. AID 686971, 2013. 360,000 tested, 2% active
#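 Assay cells: HT-1080 with IDH1 knockdown, 750 per well, RPMI/5% FBS. Exposure: 48 h at 37 °C following 2 h pre-incubation. Read: CellTiter-Glo luminescence; fitted concentration-response, curve class assigned.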
# KB-3-1 tox: qHTS assay for MDR1-selective chemotherapeutics: Primary screen using the parental adenocarcinoma cell KB-3-1; KB-3-1 viability, CellTiter-Glo ATP luminescence, 72 h; Potency, µM (series often up to 46.1 µM), most hits filed as cytotoxic; 400,000 tested, 1.4% active; further: nearly all actives have a fitted effect of over 60% in size
#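 Parental KB-3-1 viability, qHTS format: 72 h compound exposure, 37 °C; CellTiter-Glo; media-only wells and DMSO plates as controls; concentration-effect fits on corrected data.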
# Numbers stand for hits; - = inactive; ? = inconclusive; . = no result given; [ ] = dose if it differs, or a comment. The call rests on the fitted dose curve; in most records, active means well fitted curve in the direction sought with a large enough effect; inconclusive means small, poorly fitted or top-dose-only effect, or another doubt; inactive means no such curve, though single readings can be large; an effect the other way counts as inactive or inconclusive.
SMILES,KB-V1 MDR tox,TDP1 cell CPT,HT1080NT lethal,TDP1 cell noCPT,HT1080 IDH1KD tx,KB-3-1 tox
Cc1ccc(S(=O)(=O)N2C[C@H]3C(=O)C[C@@H](c4ccccc4)N(S(=O)(=O)c4ccc(C)cc4)[C@H]3C[C@H]2c2cccc(C)c2)cc1,-,-,-,-,-,-
N#Cc1cc(C(=O)c2cc(Br)ccc2O)cn(Cc2ccccc2)c1=O,-,?,?,21µM,-,-
COc1ccc(OC)c(Nc2nc(N)nc(-c3cc4ccccc4o3)n2)c1,14.6µM,?,-,18.4µM,-[9.24 µM],?
CCCCc1nnc(SCc2cc(=O)c3cc(C(=O)OCC)ccc3[nH]2)n1C,-,-,.,-,.,-
COc1ccc(NC(=S)NCCCN2CCN(C3CCCCC3)CC2)cc1,-,-,-,-,-,-
O=C(CCc1ccccc1)NCc1ccc2c(c1)CCN2C(=O)c1ccc(Cl)cc1,-,-,.,-,.,-
O=S(=O)(N=S(N1CCCCC1)N1CCCCC1)c1ccccc1,-,9.2µM,-,?,-,-
COc1cc(-c2n[nH]c(=S)n2-c2cccc(C(F)(F)F)c2)cc(OC)c1OC,23µM,-,-,-,-,-
COc1cccc(N2C(=O)C(CC(=O)Nc3ccccc3)N(CCc3sccc3C)C2=O)c1 (centres undefined),-,18µM,.,?,.,-
O=C(NN1CCOCC1)c1cc(-c2cccc(Cl)c2)nc2ccccc12,12µM,?,-,?,-,-
CC(C(=O)O)n1nnc2ccccc21 (centres undefined),-,-,?,-,-,-
CC(=O)Nc1cccc(-c2ccnc3c2CC(C)(C(=O)NC(C)C)O3)c1 (centres undefined),-,?,-,-,-,-
COc1cc2c(cc1OC)CN(Cc1cc(=O)n3cc(C)ccc3n1)CC2,-,-,-,?,-,-
CCN(CC)C(=O)[C@H]1C[C@H](CC(=O)NCCC2=CCCCC2)C(=O)N2CCc3c([nH]c4ccc(Cl)cc34)[C@]12C,-,16µM,-,21µM,-,-
Cc1cccc(C)c1OCC(=O)N/N=C/c1cccnc1,-,?,-,15µM,-,-
CCS(=O)(=O)c1nc(S(=O)(=O)c2ccc(C)cc2)c(NCCCOC)s1,-,-,.,?,.,-
COc1ccccc1CNC(=O)C1CCCN(c2nn3cc(-c4ccc(F)cc4)nc3s2)C1 (centres undefined),-,?,.,?,.,-
Cc1cc(C)c(NC(=O)c2nc3ccccc3nc2N2CCCCC2)c(C)c1,-,?,.,26µM,.,-
Cc1cc(C)c(S(=O)(=O)Nc2ccc(-c3cn4ccccc4n3)cc2)c(C)c1,?,?,-,?,-,-
CC(=O)Oc1ccc2c(c1)O/C(=C\c1ccncc1)C2=O,-,?,-,-,-,-
O=S(=O)(Nc1cccc2ncccc12)c1cccc(C(F)(F)F)c1,-,?,-,9.2µM,-,-
N#CC1=C(N)CCC1,-,-,.,-,.,-
CC(C)(C)OC(=O)NCCc1nnc(SCc2ccc(Cl)cc2Cl)o1,?,?,-,?,-,?
O=C(O)CC(=O)NC12CC3CC(CC(C3)C1)C2,?,-,-,-,-,-
Cc1ccc(NC(=O)COc2cccnc2[N+](=O)[O-])cc1S(=O)(=O)N1CCCCC1,?,13µM,-,20.6µM,-,-
SMILES,KB-V1 MDR tox,TDP1 cell CPT,HT1080NT lethal,TDP1 cell noCPT,HT1080 IDH1KD tx,KB-3-1 tox
COc1ccc(CNC(=O)CSc2nnnn2Cc2ccccc2)cc1,?,?,?,?,?,16µM
Fc1ccccc1N1CCN(c2ncnc3[nH]ncc23)CC1,-,14.6µM,-,?,-,-
CCOC(=O)c1sc(NC(=O)CSc2n[nH]c(-c3ccc(Cl)cc3Cl)n2)c(C#N)c1C,?,?,-,16.4µM,-,?
CC(Sc1nc2cc([N+](=O)[O-])ccc2n1-c1ccc(F)cc1)C(=O)NCc1ccc2c(c1)OCO2 (centres undefined),5.8µM,16.4µM,-,14.6µM,-,-
COc1ccc(OCc2ccc(-c3nc(C#N)c(NCc4ccccc4)o3)o2)cc1,-,?,.,?,.,-
C=CCn1c(C)cc(C2=NNC(=NC(C)(C)C)SC2)c1C,?,?,-,?,-,?
O=C(C1CC(=O)N(c2ccc3c(c2)OCCO3)C1)N1CCN(c2cccc(C(F)(F)F)c2)CC1 (centres undefined),?,?,-,23µM,-,?
COc1ccc(CCNC(=O)CCCCn2c(=O)c3ccccc3n(CC(=O)Nc3ccccc3C)c2=O)cc1OC,?,-,.,-,.,-
Cc1cc(-c2ccccc2)cc(=O)[nH]1,-,-,-,-,-,-
CC(Sc1nnc(-c2cccnc2)n1-c1ccccc1)C(=O)NCc1ccc2c(c1)OCO2 (centres undefined),-,-,-,-,-,-
NC(=O)CCN(C1CCCCC1)S(=O)(=O)c1cccc2nsnc12,-,-,-,-,-,-
O=C(Cn1c(=O)oc2ccccc21)Nc1ccc(Cl)cc1Cl,-,-,-,-,-,-
COc1ccc(-c2cnc(NCc3cc4c(cc3[N+](=O)[O-])OCO4)n2C)cc1,-,25.9µM,-,13µM,-,-
O=C(c1cccc(S(=O)(=O)N2CCCCC2)c1)N1CCCCC1,15µM,-,-,-,-,-
CC1=CC(C)[C@H](/C=N/n2c(=O)[nH]c3c([nH]c4ccc(C)cc43)c2=O)C(C)C1 (some centres undefined),-,8.2µM,-,13µM,-,?
COc1ccc(NC(=O)CSc2ccc(F)cc2)cc1S(=O)(=O)N1CCCCC1,-,20.6µM,-,-,-,-
CC(C)NC(=O)N(C)C[C@H]1OCc2cnnn2CCCC(=O)N([C@H](C)CO)C[C@H]1C,-,-,-,-,-,-
CCN(C(=O)Cn1cc(C(F)(F)F)ccc1=O)C1CCS(=O)(=O)C1 (centres undefined),?,-,-,-,-,-
COc1cccc2cc(C(=O)Nc3ccccc3C)/c(=N/O)oc12,-,16µM,-,16µM,-,-
COc1cccc(CNC(=O)C(NS(=O)(=O)c2cccs2)C(C)C)c1 (centres undefined),-,-,.,-,.,-

# Assay outcomes from PubChem.
